Source: ChEMBL document CHEMBL1961873, “Compounds: GSK PKIS; Assays: Nanosyn kinase panel” (2012)

How the values were obtained:
[1] = biological target: Dual specificity protein kinase CLK3 (Homo sapiens) (UniProt P49761); details: at 1 µM;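 also: each value is the mean inhibition of CLK3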
[2] = biological target: Dual specificity tyrosine-phosphorylation-regulated kinase 1A (Homo sapiens) (UniProt Q13627); details: at 0.1 µM
[3] = biological target: Dual specificity tyrosine-phosphorylation-regulated kinase 1A (Homo sapiens) (UniProt Q13627); details: at 1 µM
[4] = biological target: Dual specificity tyrosine-phosphorylation-regulated kinase 1B (Homo sapiens) (UniProt Q9Y463); details: at 0.1 µM
Sequence of Dual specificity tyrosine-phosphorylation-regulated kinase 1B (Homo sapiens) (Q9Y463 whole entry, looked up): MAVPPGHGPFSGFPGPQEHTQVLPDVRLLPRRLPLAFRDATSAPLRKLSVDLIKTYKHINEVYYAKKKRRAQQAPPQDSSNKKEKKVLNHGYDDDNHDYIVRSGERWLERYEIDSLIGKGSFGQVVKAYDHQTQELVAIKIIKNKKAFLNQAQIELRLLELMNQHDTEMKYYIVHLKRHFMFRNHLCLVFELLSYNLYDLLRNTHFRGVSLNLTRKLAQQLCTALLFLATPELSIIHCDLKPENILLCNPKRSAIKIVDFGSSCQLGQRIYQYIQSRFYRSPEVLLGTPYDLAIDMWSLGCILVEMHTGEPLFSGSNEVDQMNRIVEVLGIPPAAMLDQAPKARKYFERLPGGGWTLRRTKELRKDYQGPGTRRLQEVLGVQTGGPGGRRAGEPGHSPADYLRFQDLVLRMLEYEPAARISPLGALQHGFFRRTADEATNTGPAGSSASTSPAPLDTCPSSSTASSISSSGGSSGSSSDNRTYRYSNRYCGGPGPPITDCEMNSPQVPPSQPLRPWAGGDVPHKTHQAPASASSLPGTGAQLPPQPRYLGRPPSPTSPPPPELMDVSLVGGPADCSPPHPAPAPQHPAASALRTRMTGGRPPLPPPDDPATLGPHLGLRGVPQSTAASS

[5] = biological target: Dual specificity tyrosine-phosphorylation-regulated kinase 1B (Homo sapiens) (UniProt Q9Y463); details: at 1 µM
[6] = biological target: T1, Dual specificity tyrosine-phosphorylation-regulated kinase 2 (Homo sapiens) (UniProt Q92630); details: at 0.1 µM
T1 sequence (whole entry): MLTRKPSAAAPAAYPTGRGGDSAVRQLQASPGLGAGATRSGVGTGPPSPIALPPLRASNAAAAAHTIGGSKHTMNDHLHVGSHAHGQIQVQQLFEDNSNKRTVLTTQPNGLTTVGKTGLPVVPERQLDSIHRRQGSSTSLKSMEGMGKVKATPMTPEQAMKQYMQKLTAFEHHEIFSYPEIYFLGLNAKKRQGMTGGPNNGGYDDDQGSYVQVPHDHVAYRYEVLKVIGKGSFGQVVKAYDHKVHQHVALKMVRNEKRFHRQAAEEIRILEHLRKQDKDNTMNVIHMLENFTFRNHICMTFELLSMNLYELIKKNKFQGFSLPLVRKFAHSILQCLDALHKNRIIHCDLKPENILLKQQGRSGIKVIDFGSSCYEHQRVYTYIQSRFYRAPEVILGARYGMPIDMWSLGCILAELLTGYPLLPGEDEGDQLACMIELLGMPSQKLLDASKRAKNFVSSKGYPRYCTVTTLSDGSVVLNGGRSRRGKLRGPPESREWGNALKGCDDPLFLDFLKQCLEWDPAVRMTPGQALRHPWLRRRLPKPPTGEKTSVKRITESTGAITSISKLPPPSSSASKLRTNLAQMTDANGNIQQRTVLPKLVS

[7] = biological target: T1, Dual specificity tyrosine-phosphorylation-regulated kinase 2 (Homo sapiens); details: at 1 µM
[8] = biological target: Glycogen synthase kinase-3 alpha (Homo sapiens) (UniProt P49840); details: at 0.1 µM
Sequence of Glycogen synthase kinase-3 alpha (Homo sapiens) (P49840 2-483 limits assumed): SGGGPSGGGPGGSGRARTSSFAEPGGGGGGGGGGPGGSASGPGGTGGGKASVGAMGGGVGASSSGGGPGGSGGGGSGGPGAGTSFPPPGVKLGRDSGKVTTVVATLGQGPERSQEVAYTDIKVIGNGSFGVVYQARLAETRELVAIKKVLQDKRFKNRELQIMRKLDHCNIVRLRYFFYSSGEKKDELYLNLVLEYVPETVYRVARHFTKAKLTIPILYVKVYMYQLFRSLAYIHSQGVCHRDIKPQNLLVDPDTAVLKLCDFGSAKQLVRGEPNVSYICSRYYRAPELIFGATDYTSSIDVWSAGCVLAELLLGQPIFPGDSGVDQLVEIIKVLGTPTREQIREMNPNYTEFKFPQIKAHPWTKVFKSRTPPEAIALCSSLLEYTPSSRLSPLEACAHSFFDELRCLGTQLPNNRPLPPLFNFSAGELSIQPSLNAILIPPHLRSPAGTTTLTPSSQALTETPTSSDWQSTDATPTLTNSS

[9] = biological target: Glycogen synthase kinase-3 alpha (Homo sapiens) (UniProt P49840); details: at 1 µM
[10] = biological target: Glycogen synthase kinase-3 beta (Homo sapiens) (UniProt P49841); details: at 0.1 µM
Sequence of Glycogen synthase kinase-3 beta (Homo sapiens) (P49841 whole entry, looked up): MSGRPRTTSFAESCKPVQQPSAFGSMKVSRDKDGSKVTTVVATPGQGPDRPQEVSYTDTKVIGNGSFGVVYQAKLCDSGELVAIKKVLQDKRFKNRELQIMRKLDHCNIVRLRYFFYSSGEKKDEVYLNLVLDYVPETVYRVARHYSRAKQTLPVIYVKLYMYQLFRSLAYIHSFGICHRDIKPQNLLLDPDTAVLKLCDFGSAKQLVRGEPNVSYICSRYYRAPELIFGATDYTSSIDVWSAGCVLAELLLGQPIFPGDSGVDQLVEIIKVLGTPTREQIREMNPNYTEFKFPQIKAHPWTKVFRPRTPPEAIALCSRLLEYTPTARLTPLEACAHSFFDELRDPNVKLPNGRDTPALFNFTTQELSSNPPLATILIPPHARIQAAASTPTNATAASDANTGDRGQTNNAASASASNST

[11] = biological target: Glycogen synthase kinase-3 beta (Homo sapiens) (UniProt P49841); details: at 1 µM
[12] = biological target: Homeodomain-interacting protein kinase 1 (Homo sapiens) (UniProt Q86Z02); details: at 0.1 µM
Sequence of Homeodomain-interacting protein kinase 1 (Homo sapiens) (Q86Z02 whole entry, looked up): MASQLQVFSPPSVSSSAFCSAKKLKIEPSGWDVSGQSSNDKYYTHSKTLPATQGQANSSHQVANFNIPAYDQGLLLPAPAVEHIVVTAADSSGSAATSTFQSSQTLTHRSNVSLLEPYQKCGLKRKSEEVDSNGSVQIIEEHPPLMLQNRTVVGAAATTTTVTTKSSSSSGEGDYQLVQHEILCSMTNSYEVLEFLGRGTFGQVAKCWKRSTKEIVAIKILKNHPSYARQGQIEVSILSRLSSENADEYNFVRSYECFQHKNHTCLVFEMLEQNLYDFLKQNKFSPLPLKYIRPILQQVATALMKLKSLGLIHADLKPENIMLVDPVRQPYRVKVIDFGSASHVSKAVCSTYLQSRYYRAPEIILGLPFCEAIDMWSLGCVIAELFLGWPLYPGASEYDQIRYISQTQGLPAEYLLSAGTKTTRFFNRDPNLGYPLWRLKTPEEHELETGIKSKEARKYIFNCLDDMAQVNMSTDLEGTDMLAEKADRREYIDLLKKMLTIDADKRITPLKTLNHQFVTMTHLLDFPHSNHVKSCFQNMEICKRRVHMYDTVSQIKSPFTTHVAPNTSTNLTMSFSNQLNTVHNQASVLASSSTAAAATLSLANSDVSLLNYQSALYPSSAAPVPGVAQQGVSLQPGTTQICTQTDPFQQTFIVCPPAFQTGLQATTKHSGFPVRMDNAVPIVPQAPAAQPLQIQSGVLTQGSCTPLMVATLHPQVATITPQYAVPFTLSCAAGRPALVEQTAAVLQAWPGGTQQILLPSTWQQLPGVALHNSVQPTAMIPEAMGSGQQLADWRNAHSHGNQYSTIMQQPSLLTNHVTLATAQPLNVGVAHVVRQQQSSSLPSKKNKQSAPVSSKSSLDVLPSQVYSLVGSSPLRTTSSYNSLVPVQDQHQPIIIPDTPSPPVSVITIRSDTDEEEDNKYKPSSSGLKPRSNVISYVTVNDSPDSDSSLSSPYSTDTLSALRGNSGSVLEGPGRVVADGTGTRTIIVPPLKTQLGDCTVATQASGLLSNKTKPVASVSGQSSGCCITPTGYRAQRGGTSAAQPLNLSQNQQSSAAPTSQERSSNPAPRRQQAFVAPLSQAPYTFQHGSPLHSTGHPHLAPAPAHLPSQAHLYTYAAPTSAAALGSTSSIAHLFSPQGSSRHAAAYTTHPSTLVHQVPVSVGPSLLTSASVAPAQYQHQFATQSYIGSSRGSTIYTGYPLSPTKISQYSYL

[13] = biological target: Homeodomain-interacting protein kinase 1 (Homo sapiens) (UniProt Q86Z02); details: at 1 µM
[14] = biological target: T2, Homeodomain-interacting protein kinase 4 (Homo sapiens) (UniProt Q8NE63); details: at 0.1 µM
T2 sequence (whole entry): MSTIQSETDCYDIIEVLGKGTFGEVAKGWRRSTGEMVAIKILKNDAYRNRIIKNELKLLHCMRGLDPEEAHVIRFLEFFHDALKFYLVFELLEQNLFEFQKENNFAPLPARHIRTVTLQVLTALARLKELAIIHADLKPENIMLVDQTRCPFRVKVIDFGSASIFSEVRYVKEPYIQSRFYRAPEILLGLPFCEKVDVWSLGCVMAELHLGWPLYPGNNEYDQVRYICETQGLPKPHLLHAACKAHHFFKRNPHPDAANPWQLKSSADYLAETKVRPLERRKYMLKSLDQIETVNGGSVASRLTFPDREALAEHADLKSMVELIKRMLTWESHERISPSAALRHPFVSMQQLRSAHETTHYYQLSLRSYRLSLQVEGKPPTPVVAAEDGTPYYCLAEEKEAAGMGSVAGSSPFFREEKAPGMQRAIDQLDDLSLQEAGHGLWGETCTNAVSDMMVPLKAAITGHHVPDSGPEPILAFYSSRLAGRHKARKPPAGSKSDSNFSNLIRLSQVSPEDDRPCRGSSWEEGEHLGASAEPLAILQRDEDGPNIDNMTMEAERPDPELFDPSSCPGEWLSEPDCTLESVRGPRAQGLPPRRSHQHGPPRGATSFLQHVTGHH

[15] = biological target: T2, Homeodomain-interacting protein kinase 4 (Homo sapiens); details: at 1 µM
[16] = biological target: Mitogen-activated protein kinase 9 (Homo sapiens) (UniProt P45984); details: at 0.1 µM
Sequence of Mitogen-activated protein kinase 9 (Homo sapiens) (P45984 whole entry, looked up): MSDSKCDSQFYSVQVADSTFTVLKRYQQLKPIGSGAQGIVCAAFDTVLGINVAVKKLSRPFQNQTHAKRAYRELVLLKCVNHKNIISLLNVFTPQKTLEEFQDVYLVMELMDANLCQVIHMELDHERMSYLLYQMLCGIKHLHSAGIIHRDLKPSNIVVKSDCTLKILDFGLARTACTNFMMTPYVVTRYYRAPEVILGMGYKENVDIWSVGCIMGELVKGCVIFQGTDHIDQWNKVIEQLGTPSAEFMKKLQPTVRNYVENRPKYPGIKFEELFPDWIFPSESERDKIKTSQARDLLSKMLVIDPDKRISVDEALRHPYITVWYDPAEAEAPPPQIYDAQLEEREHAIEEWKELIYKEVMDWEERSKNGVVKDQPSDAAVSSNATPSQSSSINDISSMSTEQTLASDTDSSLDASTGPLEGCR

[17] = biological target: Mitogen-activated protein kinase 9 (Homo sapiens) (UniProt P45984); details: at 1 µM
[18] = biological target: Mitogen-activated protein kinase 1 (Homo sapiens) (UniProt P28482); details: at 0.1 µM
Sequence of Mitogen-activated protein kinase 1 (Homo sapiens) (P28482 whole entry): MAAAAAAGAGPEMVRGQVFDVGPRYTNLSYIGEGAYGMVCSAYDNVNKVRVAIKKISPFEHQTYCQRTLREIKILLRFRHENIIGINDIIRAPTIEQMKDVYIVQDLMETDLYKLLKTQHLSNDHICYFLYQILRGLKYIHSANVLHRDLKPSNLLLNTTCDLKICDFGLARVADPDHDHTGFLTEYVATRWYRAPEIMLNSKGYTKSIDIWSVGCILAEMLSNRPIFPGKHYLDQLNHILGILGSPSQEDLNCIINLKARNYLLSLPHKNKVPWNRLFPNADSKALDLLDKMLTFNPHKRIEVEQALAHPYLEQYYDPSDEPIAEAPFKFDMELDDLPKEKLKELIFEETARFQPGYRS

[19] = biological target: Mitogen-activated protein kinase 1 (Homo sapiens) (UniProt P28482); details: at 1 µM
[20] = biological target: Mitogen-activated protein kinase 3 (Homo sapiens) (UniProt P27361); details: at 0.1 µM;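 also: each value is a mean inhibition figure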
Sequence of Mitogen-activated protein kinase 3 (Homo sapiens) (P27361 whole entry): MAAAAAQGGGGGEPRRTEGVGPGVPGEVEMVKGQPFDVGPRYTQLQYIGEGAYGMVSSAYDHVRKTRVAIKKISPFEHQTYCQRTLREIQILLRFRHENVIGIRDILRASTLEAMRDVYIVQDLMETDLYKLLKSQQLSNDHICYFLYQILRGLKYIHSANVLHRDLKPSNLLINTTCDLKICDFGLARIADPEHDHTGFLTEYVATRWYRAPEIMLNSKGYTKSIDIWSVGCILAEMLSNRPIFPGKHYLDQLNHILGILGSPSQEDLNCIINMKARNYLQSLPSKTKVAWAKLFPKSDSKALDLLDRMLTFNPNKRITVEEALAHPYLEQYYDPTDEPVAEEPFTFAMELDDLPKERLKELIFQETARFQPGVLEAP

Sequence of Dual specificity protein kinase CLK3 (Homo sapiens) (P49761 whole entry, looked up): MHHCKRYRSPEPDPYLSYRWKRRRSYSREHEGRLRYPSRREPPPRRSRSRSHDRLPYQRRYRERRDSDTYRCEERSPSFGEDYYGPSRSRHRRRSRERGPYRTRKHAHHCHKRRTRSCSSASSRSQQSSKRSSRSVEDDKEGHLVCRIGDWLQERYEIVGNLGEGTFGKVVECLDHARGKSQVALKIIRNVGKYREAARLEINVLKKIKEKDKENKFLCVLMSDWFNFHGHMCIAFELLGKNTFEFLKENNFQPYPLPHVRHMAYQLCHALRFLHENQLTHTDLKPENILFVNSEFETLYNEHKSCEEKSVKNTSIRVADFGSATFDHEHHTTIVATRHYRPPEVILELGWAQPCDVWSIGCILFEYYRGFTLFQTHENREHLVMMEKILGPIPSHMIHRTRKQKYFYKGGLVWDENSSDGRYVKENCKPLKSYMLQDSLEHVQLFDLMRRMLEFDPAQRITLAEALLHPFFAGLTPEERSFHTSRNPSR

Compound	inhibition [1] [%]	inhibition [2] [%]	inhibition [3] [%]	inhibition [4] [%]	inhibition [5] [%]	inhibition [6] [%]	inhibition [7] [%]	inhibition [8] [%]	inhibition [9] [%]	inhibition [10] [%]	inhibition [11] [%]	inhibition [12] [%]	inhibition [13] [%]	inhibition [14] [%]	inhibition [15] [%]	inhibition [16] [%]	inhibition [17] [%]	inhibition [18] [%]	inhibition [19] [%]	inhibition [20] [%]
CCn1c(-c2nonc2N)nc2cncc(C(=O)N3CCNCC3)c21	1.12	3.49	4.33	0.28	-0.73	4.35	7.99	2.98	2.61	1.93	1.94	-1.03	0.35	-0.43	0.6	5.31	8.83	8.16	7.48	6.65
CN1CCC(C(=O)Nc2n[nH]c3nnc(-c4ccccc4)cc23)CC1	2.52	7.11	33.9	7.12	31.9	4.83	9.37	79.5	85.7	–	–	3.96	9.2	0.93	4.44	4.37	5.52	7.18	5.71	5.71
NS(=O)(=O)c1cccc(-c2ccc3c(NC(=O)C4CC4)n[nH]c3c2)c1	1.36	2.96	3.42	2.16	3.65	-1.18	-0.6	1.01	3.15	–	–	-0.23	0.61	0.1	1.04	-7.07	-5.26	-2.53	-5.17	0.73
COc1cc2ncn(-c3cc(O[C@@H](C)c4ccccc4Cl)c(C(N)=O)s3)c2cc1OC	2.08	4.47	8.19	-0.84	5.29	2.62	3.36	3.02	6.38	2.25	5.97	-0.99	4.95	2.88	22.1	2.45	8.24	5.66	6.55	4.78
O=C(Nc1n[nH]c2nc(-c3ccco3)c(Br)cc12)C1CC1	2.72	1.71	4.33	0.48	3.25	3.03	4.31	36.9	80.6	–	–	-1.07	3.67	0.54	2.1	2.66	3.7	-0.07	5.13	5.33
Nc1nc(-c2ccc3c(c2)C(=Cc2cc(Br)c(O)c(Br)c2)C(=O)N3)cs1	2.88	1.71	4.89	1.38	3.44	-2.46	-0.96	0.62	4.94	0.83	4.42	-1.1	4.76	0.92	11.3	-3.8	-4.58	-2.57	-2.89	-0.09
NCc1ccc(-c2nc(-c3ccc(Cl)c(O)c3)c(-c3ccncc3)[nH]2)cc1	3.14	3.51	3.85	4.36	3.42	0.33	0.81	4.59	32.5	16.9	65.4	0.11	5.53	0.99	8.45	4.51	15.8	-0.32	0.67	0.94
Cc1nnc(-c2ccc(C)c(-c3ccc(C(=O)Nc4cccc(C#N)c4)cc3)c2)o1	1.62	0.92	3.59	0.45	1.21	1.13	1.2	2.41	4.82	2.45	3.29	-1.32	-2.46	0.46	0.28	4	2.96	0.61	2.56	3.17
CS(=O)(=O)CCNCc1ccc(-c2ccc3ncnc(Nc4ccc(OCc5cccc(F)c5)c(C(F)(F)F)c4)c3c2)o1	0.98	2.19	1.7	-1.48	-1.44	2.83	3.42	1.48	0.2	0.25	-0.18	-1.8	-2.73	-1.19	-0.51	5.87	4.78	5.04	5.42	2.83
COc1cc2ncn(-c3cc(O[C@H](C)c4ccccc4Cl)c(C(N)=O)s3)c2cc1OC	7.93	-0.27	3.73	-0.01	0.14	2.5	5.55	5.34	19.8	5.07	23	3.82	12.1	11.2	30.2	2.72	3.88	5.57	4.8	2.92
COc1ccc(-c2ccncc2)cc1C(N)=O	0.61	3.91	6.95	-1.51	2.44	3.8	9.87	3	4.53	2.89	4.32	-2.78	3.84	0.07	4.19	4.22	5.45	5.23	6.46	3.61
CCn1c(-c2nonc2N)nc2ccncc21	0.52	0.1	2.88	-0.02	0.71	1.94	2.17	0.52	7.82	0.08	5.32	-3.19	0.47	-0.89	-0.65	3.39	2.53	13.4	1.62	2.94
Nc1ncnc2occ(-c3ccc(NC(=O)Nc4cc(C(F)(F)F)cc(C(F)(F)F)c4)cc3)c12	1.36	0.09	2.4	0.19	1.76	1.71	2.18	1.22	5.65	1.08	7.52	0.45	11.7	14.4	63.3	2.13	6.77	2.73	1.95	0.6
CS(=O)(=O)CCNCc1nc(-c2ccc3ncnc(Nc4ccc(F)c(Cl)c4)c3c2)cs1	0.43	0.63	1.24	0.27	1.63	0.37	2.12	1.3	3.03	1.2	1.99	1.07	5.32	3.32	18.8	1.61	4.55	4.72	5.04	1.63
